TDP1 cell noCPT: qHTS for Inhibitors of human tyrosyl-DNA phosphodiesterase 1 (TDP1): qHTS in cells in absence of CPT; DT40 Tdp1-/- hTDP1 cells, no CPT, ATP luminescence, 48 h; Potency, µM (doses to about 46.2 µM), without a hit: top-dose activity change, negative = growth inhibition, usual class: inhibitors; hit rate 15% among 420,000; AID 686978, 2013; also: potency is read from the fitted curve at half-maximal effect; nearly all actives have a fitted effect of over 55% in size
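DT40 Tdp1-/-;hTDP1 cells, no CPT (DMSO vehicle only), 400 cells/well; compounds pin-transferred; ≥48 hr, 37 °C; CellTiter-Glo 30 min RT dark, luminescence read.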
IL-1B inflam inh: inflammasome signaling inhibition, IL-1 beta readout. THP-1 LPS/ATP IL-1B secretion, AlphaLISA, 16 h; stronger effect = lower value. activity change, % at 57.5 µM. hit rate 4.7% among 360,000. AID 743279; in the data active = activity change below about -50%; inconclusive = mostly about -30% to -49%
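THP-1 cells pretreated 1 hr with compounds (up to 57.5 uM final), then stimulated with LPS (250 ng/mL final) plus ATP (1.25 mM final); secreted IL-1B measured by AlphaLISA after 16 hr, decreased signal indicating inhibition.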
TDP1 cell CPT: DT40-hTDP1 cell growth loss with CPT. chicken DT40 Tdp1-/-;hTDP1 cells + 20 nM CPT, ATP luminescence, 48 h. Potency, µM (highest dose often 46.2 µM), for the others: at the highest dose activity change, negative = growth inhibition, hits mostly inhibitors. hit rate 12% among 420,000; also: potency is read from the fitted curve at half-maximal effect; nearly all actives have a fitted effect of over 55% in size
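Cell growth measured by CellTiter-Glo luminescence after a minimum 48 h, 37 C compound exposure with 20 nM CPT in Tdp1-knockout DT40 cells stably expressing hTDP1, seeded 400/well; qHTS titration format.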
HT1080-NT tox: kills 2HG-producing HT-1080-NT fibrosarcoma cells. HT-1080-NT fibrosarcoma viability, CellTiter-Glo ATP luminescence, 48 h. Potency, µM (highest dose often 46.1 µM), without a hit: at the highest dose activity, negative = less viability, most hits filed as cytotoxic. hit rate 1.6% among 360,000. AID 686970;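 also: NT is the 2HG producing partner of a matched IDH1 knockdown line; potency is read from the fitted curve at half-maximal effect; 0% = DMSO-treated cells and -100% = media-only wells without cells; nearly all actives have a fitted effect of over 55% in size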
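750 cells/well, RPMI + 5% FBS; 2 h settle, compound pin-transfer, 48 h at 37 degrees C. CellTiter-Glo 10 min RT, luminescence. Normalized to DMSO and media-only wells.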
HT1080 IDH1KD tx: HT-1080 IDH1 knockdown cell toxicity (counter line). HT-1080 IDH1 knockdown viability, ATP luminescence, 48 h. Potency, µM (highest dose often 46.1 µM), for the others: at the top dose activity, negative = toxicity, most hits filed as cytotoxic. hit rate 2% among 360,000. AID 686971;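 also: potency is read from the fitted curve at half-maximal effect; 0% = DMSO wells and -100% = cell-free medium wells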
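CellTiter-Glo luminescence after 48 h compound exposure at 37 degrees C of IDH1-knockdown HT-1080 cells in 5% FBS RPMI. %Activity scaled between DMSO wells and cell-free media wells, with curves fitted and assigned curve classes.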
12-LOX inh: ALOX12 (human) lipoxygenase inhibition; P18054; Potency, µM (titrated, usually from 108 µM), inactives show top-dose activity change, negative = inhibition, hits mostly inhibitors; purified 12hLO, xylenol orange hydroperoxide absorbance; hit rate 1.1% among 580,000; also: potency is read from the fitted curve at half-maximal effect
Target sequence (P18054 whole entry, looked up): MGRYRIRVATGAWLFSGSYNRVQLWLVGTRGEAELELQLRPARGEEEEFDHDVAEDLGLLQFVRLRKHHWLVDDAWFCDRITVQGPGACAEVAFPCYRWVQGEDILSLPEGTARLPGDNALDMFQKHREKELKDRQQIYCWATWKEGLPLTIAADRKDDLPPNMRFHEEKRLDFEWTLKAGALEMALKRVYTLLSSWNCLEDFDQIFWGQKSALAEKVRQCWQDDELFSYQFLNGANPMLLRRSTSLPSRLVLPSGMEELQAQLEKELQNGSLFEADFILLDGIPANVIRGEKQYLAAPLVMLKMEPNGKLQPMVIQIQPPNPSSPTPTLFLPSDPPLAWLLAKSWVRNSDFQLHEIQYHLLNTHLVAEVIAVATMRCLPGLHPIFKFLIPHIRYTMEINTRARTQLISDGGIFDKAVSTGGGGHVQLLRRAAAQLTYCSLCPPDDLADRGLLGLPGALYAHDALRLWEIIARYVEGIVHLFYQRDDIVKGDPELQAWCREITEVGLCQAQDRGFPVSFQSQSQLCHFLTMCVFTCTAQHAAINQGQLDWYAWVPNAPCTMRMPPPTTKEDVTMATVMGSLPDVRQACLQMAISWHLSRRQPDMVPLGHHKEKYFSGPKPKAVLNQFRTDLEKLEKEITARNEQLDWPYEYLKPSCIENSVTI
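Purified human 12hLO at 150 nM in 25 mM Hepes, 0.01% Triton X-100, pH 7.0, preincubated 15 min at room temperature with compound. Reaction started with 40 uM arachidonic acid, 30 min at room temperature. Hydroperoxide measured by Fe-xylenol orange, 573/405 nm absorbance ratio.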
Starred values were filed as active, the others as inactive; i = inactive; ? = inconclusive; · = no result given; [ ] = remark or other dose. Only a selection was taken, and hits are over-represented in it overall. Unless noted, calls follow the shape of the dose curve; as a rule, active = well fitted curve in the direction sought with a large enough effect; inconclusive = small, poorly fitted or top-dose-only effect, or another doubt; inactive = no such curve, though single readings can be large; an effect the other way counts as inactive or inconclusive. Unless noted, % is scaled to controls: 0 for no effect and ±100 for the full control effect.

SMILES | TDP1 cell noCPT | IL-1B inflam inh | TDP1 cell CPT | HT1080-NT tox | HT1080 IDH1KD tx | 12-LOX inh
CC1CN(C(=O)CCC(=O)NCCCN2CCN(Cc3ccccc3)CC2)c2cc(Cl)ccc2O1 (stereo not drawn) | ? | -22 | 21µM* | -11% | -2% | -19%
O=c1c(S(=O)(=O)c2ccc(Cl)cc2)cn(Cc2cccc(F)c2)c2ccc(F)cc12 | ? | 0 | ? | -4% | 1% | -11%
Cc1nc2c(c(C)nn2-c2ccccc2)c(C)c1CCC(=O)NCCCOC(C)C | 21µM* | 15 | -27% | -9% | -11% | -9%
COc1ccccc1/C=C/C(=O)c1cc(F)ccc1OC(=O)c1ccccc1 | · | · | · | · | · | -14%
N#CC1(C(=O)Nc2cnc3ccccc3c2)CCCC1 | · | · | · | · | · | -7%
Cc1oc(-c2ccccc2)nc1CC(=O)Nc1cc(S(=O)(=O)N2CCCCC2)ccc1N(C)C | · | · | · | · | · | 19%
CCCC(=O)N(Cc1cc(=O)[nH]c2ccccc12)c1cccc(C)c1 | ? | -10 | -13% | -6% | -14% | -21%
CCOC(=O)COc1ccc(Br)cc1/C=C\c1[nH]c(=O)[nH]c(=O)c1[N+](=O)[O-] | 23µM* | i | 23µM* | -3% | -11% | -14%
CN1CC2(CCN(C(=O)Cn3c(=O)oc4ccccc43)CC2)CC1C(=O)N1CCOCC1 (stereo not drawn) | · | · | · | · | · | 44%
COc1ccccc1NC(=O)Nc1nc(CC(=O)NCC2CCCCC2)cs1 | · | · | · | · | · | -4%
O=C(COC(=O)c1cc([N+](=O)[O-])ccc1Cl)c1cc2ccccc2o1 | · | · | · | · | · | 40µM*
CC(C)c1ccc(C(=O)N2CCN(c3nc4ccccc4o3)CC2)cc1 | · | · | · | · | · | -4%
OCCCn1c(C2CCCN2c2nc(-c3ccc(F)cc3)cs2)nc2cc(C(F)(F)F)ccc21 (stereo not drawn) | ? | -57* | 8.2µM* | -10% | -14% | -5%
Cc1nn(C)cc1CN(C)C(=O)Cn1nc(C(F)(F)F)c(Br)c1C1CC1 | · | · | · | · | · | 18%
COCc1ccc(C(=O)OCc2cc3ccccc3o2)cc1 | · | · | · | · | · | -4%
O=C1ON=C(c2ccccc2)/C1=C/c1ccc(OS(=O)(=O)c2ccccc2)cc1 | ? | 9 | -27% | -2% | -3% | 18µM*
CCOc1cc(C2C(C#N)=C(N)OC(C)=C2C(C)=O)c(Br)c(Br)c1OC(C)C (stereo not drawn) | 4.6µM* | 0 | 4.6µM* | 7.3µM* | 15µM* | ·
CN(CC(=O)NC(=O)NC1CCCC1)c1ccccc1 | · | · | · | · | · | -7%
O=C(O)c1cc(-c2cccnc2)nc2ccc(Br)cc12 | 22% | 36 | ? | -1% | 14% | 0%
O=C(Cc1cccc2cccnc12)NCC1CC1 | · | · | · | · | · | 0%
O=c1c(Cc2ccc(F)cc2)c(O)ccn1Cc1cccc(Cl)c1 | 16µM* | 0 | ? | -2% | -9% | -7%
CCC(=O)n1nc(-c2cccnc2)nc1NCc1ccccc1 | -24% | 4 | -6% | -35% | 4.6µM* | 24%
COc1ccc(NC(=O)C2CCCN(C(=O)c3cnn(-c4ccccc4)c3-n3cccc3)C2)cc1 (stereo not drawn) | 10µM* | · | ? | · | · | -28%
COc1ccc(N/N=C(\C=N\O)C(=O)c2ccc(OC)cc2)cc1 | 2.9µM* | 17 | 2.6µM* | ? | ? | ?
CCc1ccccc1N(C(=O)c1snc(C(N)=O)c1N)C(C(=O)NCC1CCCO1)c1ccc(C)o1 (stereo not drawn) | 10µM* | -9 | 12µM* | -15% | -19% | 30%
Cc1ccc2oc(C(Cl)(Cl)Cl)cc(=O)c2c1 | 5.8µM* | -100* | 4.6µM* | 10µM* | ? | 1%[57.4 µM]
CC1=C(/C=C/C(C)=C/C=C/C(C)=C\CO)C(C)(C)CCC1 | ? | · | 18µM* | · | · | 17%
COc1ccc(C(=O)N(C)C2CCc3nnc(C)n3CC2)cc1F (stereo not drawn) | · | · | · | · | · | 56%
Cc1ccc(NC(=O)C2CCN(c3ncnc4c3sc3ncccc34)CC2)cc1F | · | · | · | · | · | -71%

Screening data: PubChem BioAssay, National Center for Advancing Translational Sciences (NCATS)
